# Test results published in paper PMC7819943, “Rice protein-binding microarrays: a tool to detect cis-acting elements near promoter regions in rice”.
# In all, about 39,000 sequences were measured (“fluorescence intensity (a.u.)”: median about 4,300, highest 2% from about 39,000 on). The list comes from a sample in which the highest values are over-represented; it also holds similar and randomly drawn sequences.
# Molecular target: T1, OsSMF1 (Oryza sativa, UniProt Q6ZLB0 1-436)
# T1 sequence: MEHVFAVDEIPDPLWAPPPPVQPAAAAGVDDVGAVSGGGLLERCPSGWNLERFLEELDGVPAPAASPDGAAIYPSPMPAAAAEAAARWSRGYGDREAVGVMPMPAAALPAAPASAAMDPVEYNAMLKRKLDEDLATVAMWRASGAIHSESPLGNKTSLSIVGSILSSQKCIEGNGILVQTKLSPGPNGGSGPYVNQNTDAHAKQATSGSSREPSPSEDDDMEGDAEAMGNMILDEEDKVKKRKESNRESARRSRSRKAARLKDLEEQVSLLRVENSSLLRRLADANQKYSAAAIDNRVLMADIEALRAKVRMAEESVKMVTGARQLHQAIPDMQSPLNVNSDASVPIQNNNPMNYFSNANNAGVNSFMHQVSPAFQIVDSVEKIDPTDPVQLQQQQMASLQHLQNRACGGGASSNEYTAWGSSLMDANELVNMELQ
# Assay: protein-binding microarray (RPBM); PBS, 2% BSA, 51.3 ng/ul salmon testes DNA, 50 uM zinc acetate, 200 nM TF, 25 C, 1 h; high values mean tight binding
# Details: protein: recombinant; tags: N-terminal polyhistidine and DsRed monomer fusion (pET32a); chain copies: 2; label: CyDye5-dUTP incorporated in the synthesized complementary strand; 3' TTTTT single-stranded linker to array surface; dsDNA, one strand shown
# How it was run: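 Binding signal here means per-feature fluorescence intensity in arbitrary units. The values were read on an Axon 4000B scanner after a custom Agilent array, double-stranded by primer extension with Cy5-dUTP, was incubated with 200 nM protein at 25 °C for 1 h in PBS with 2% BSA, salmon testes DNA and 50 µM zinc acetate, then washed. The proteins were transcription factors with an N-terminal polyhistidine tag and DsRed, expressed in E. coli BL21-CodonPlus and purified on Ni–NTA.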
row,Sequence,binding signal
1,AAGAGGGAGGGGAGGGTTCGCGAACCAGTAGAAAACGGCTCGGAGTCACCTAGTGCAG,3390 fluorescence intensity (a.u.)
2,CTCGAGCCCGCGGATGGCGCCCCATGGCGTGGCGGCGGAGCGGAGTCACCTAGTGCAG,3820 fluorescence intensity (a.u.)
3,TTTCAACAGATATTTTATTGTGACGTTGCAATTACTAAAACGGAGTCACCTAGTGCAG,4950 fluorescence intensity (a.u.)
4,CCGTCGCCGGCGGCGGATCGGCCCCACATCACCTCGGCCTCGGAGTCACCTAGTGCAG,3250 fluorescence intensity (a.u.)
5,ATACAGTAAATATTTGCTAATGACGGATTAATTAGGCTTACGGAGTCACCTAGTGCAG,3790 fluorescence intensity (a.u.)
6,ATATGGCATACATGAGAATTTAGAGAATTTACCATCAAATCGGAGTCACCTAGTGCAG,45500 fluorescence intensity (a.u.)
7,ATGCCATGCCAACGCACTATGCCTGGTATCCTTAGCCATCCGGAGTCACCTAGTGCAG,4060 fluorescence intensity (a.u.)
8,CCACAAACATGCAAGACCAAATTCAACTTCTACAAGTTGTCGGAGTCACCTAGTGCAG,13900 fluorescence intensity (a.u.)
9,GGGGATGGGGATTCGATGTGTCTATGCGTGGGCCCTGGTTCGGAGTCACCTAGTGCAG,3860 fluorescence intensity (a.u.)
10,CGGCGGCTTCTTGTTGGTGACGCCGCACGGCATGGTTGATCGGAGTCACCTAGTGCAG,5370 fluorescence intensity (a.u.)
11,GCGCCCTCCTCCTGCCACGTCGGTTCGCGTGCGCCACGGTCGGAGTCACCTAGTGCAG,19500 fluorescence intensity (a.u.)
12,GGGTGAAGCGTCGCGCGGCGCGCCGTGGCGTGGCGTGGCGCGGAGTCACCTAGTGCAG,6090 fluorescence intensity (a.u.)
13,TGGATAAGGATGTGTGAGACGTGTGATCTTTACTTGTTGGCGGAGTCACCTAGTGCAG,3980 fluorescence intensity (a.u.)
14,GAGCTTCTGACTCATCTTTACTAGGAAGGGTCTTTTCAAGCGGAGTCACCTAGTGCAG,39100 fluorescence intensity (a.u.)
15,TGCGTGTTTGATGATATACACGTGCGTATATGTCTACCGTCGGAGTCACCTAGTGCAG,3880 fluorescence intensity (a.u.)
16,TCTCCCAGGCCACCATCGGCGTCCACATCCCGCCGTCCGCCGGAGTCACCTAGTGCAG,3510 fluorescence intensity (a.u.)
17,GAGTGGAGAAGGCGCGCCACCGTCGCTAGAGCCGATGCTGCGGAGTCACCTAGTGCAG,47700 fluorescence intensity (a.u.)
18,CGACGGCCACAACCGGTTGTGGCGGCGTCTGCGTTGGCAGCGGAGTCACCTAGTGCAG,5430 fluorescence intensity (a.u.)
19,GAGGACAGATCAAATGATTTTAATGACGAAACATGTGCTTCGGAGTCACCTAGTGCAG,4096 fluorescence intensity (a.u.)
20,TCCATGCTGGTTTTAGTCCTACGTGACAATACAGTCAGCACGGAGTCACCTAGTGCAG,5640 fluorescence intensity (a.u.)
21,GCTATTTATCTCATATGATGTCTTGGATGTTGTGTAGAAACGGAGTCACCTAGTGCAG,40600 fluorescence intensity (a.u.)

row,Sequence,binding signal
1,GAAAGTGGACGCGCGCGGTCTGGCGTCACCTGGGCCGAAACGGAGTCACCTAGTGCAG,3320 fluorescence intensity (a.u.)
2,CCTGAAGTTCTAGATGTTGATTTTGTCATGATGATCTAATCGGAGTCACCTAGTGCAG,4580 fluorescence intensity (a.u.)
3,GTCTTCACAAATCCGATGACGCCACGTCATCTATCCGGCCCGGAGTCACCTAGTGCAG,46400 fluorescence intensity (a.u.)
4,ACCTGCCCAACCCCAACCCCAACCCTCTCCTCTCCGCCCACGGAGTCACCTAGTGCAG,3710 fluorescence intensity (a.u.)
5,TAACCATGGTCTTGCCTACGTGGCGTGCCACGTAGACGATCGGAGTCACCTAGTGCAG,34300 fluorescence intensity (a.u.)
6,ATGGCGCGCCGCCACGTCACCCCGACTCGCCACGTCAGCACGGAGTCACCTAGTGCAG,65500 fluorescence intensity (a.u.)
7,CATAATTAGCGGTTGATTACTGTAGCATCACTGTAACAAACGGAGTCACCTAGTGCAG,3730 fluorescence intensity (a.u.)
8,CCCACATCGCTCCGCGTCATTAGATTTAGCACTTTATCTTCGGAGTCACCTAGTGCAG,5240 fluorescence intensity (a.u.)
9,GGCCCCGTCGACGCTGTGCACCAAACACAATAAAGACATGCGGAGTCACCTAGTGCAG,3430 fluorescence intensity (a.u.)
10,CCTTAAATTTTCCTAAATCCTTACCTACCGTCATTCTCTCCGGAGTCACCTAGTGCAG,47400 fluorescence intensity (a.u.)
11,AGTTGATAGGAGTAGCTTGAAGAAGCAGAGACAGCTAGATCGGAGTCACCTAGTGCAG,37600 fluorescence intensity (a.u.)
12,CACCACACGAAGCAGCCACGAACGCAACGCGGGTGCGTCGCGGAGTCACCTAGTGCAG,3140 fluorescence intensity (a.u.)
13,TTTCTCGGAATTTCTGGAAATTTTCTTGGAATTAGTAGAACGGAGTCACCTAGTGCAG,65500 fluorescence intensity (a.u.)
14,CTCTTCATTTGTTAATTTAATTTGATTAATTCAGTGCTTCCGGAGTCACCTAGTGCAG,64900 fluorescence intensity (a.u.)
15,TTATTTATAACTGATCTAATAGCCAATTCACACAATAATTCGGAGTCACCTAGTGCAG,13700 fluorescence intensity (a.u.)
16,AGGGCGCTTTTGGCTGACATGGCGCCTACGTGGCTTGTTTCGGAGTCACCTAGTGCAG,28100 fluorescence intensity (a.u.)
17,TAAGATGGAGGAGGCGAGGAGAGTTGCGTAGGATGGAGTGCGGAGTCACCTAGTGCAG,3880 fluorescence intensity (a.u.)
18,TTGGCTTCTTCAACTTACGTTACCCAATGCATTATATTTGCGGAGTCACCTAGTGCAG,4300 fluorescence intensity (a.u.)
19,AGAAGAGGGAGACAGAGGATAGAGAGAAGAGGGCACTTCACGGAGTCACCTAGTGCAG,11900 fluorescence intensity (a.u.)
20,ACTTGCCACGGTGCCGCCTAACAGGCAGCCGTACCTGCCTCGGAGTCACCTAGTGCAG,3320 fluorescence intensity (a.u.)
21,AGAGAAAGGAAGGGAAGAGAGAGGGTGATGACGTGGCGACCGGAGTCACCTAGTGCAG,35600 fluorescence intensity (a.u.)
